Assay results from PubChem BioAssay AID651692 (Broad Institute, 2012).
Entries with a potency or affinity are not part of this list. Calls of active or inactive are those of the source.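 How the source made its calls: active means fitted half-maximal concentration for loss of cell signal no higher than twice the top valid tested concentration; inconclusive means flat curve at 30 to 70% inhibition, or poor fit; inactive means flat within 30%, signal rise, or potency above limit.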

Assay: cytotoxicity toward MDA-MB-231 breast cancer cells – cell-based, CellTiter-Glo luminescence, cherry-pick, cytotoxicity control for RAD54 inhibitor project, dose response (AID 651692);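 further: 0% = median of sample compound wells and -100% = staurosporine control wells; more negative values mean stronger loss of viable cell signal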
Settings: MDA-MB-231 viability, 24 h; series mostly up to 26 µM; activity change, negative = growth inhibition: at the top concentration
In the case of `CCN(CC)S(=O)(=O)c1ccc(Cl)c(C(=O)Nc2nnc(C)s2)c1`, the “activity change, negative = growth inhibition” value was 3.35% (inactive). With `CN(C)CCNC(=O)c1cc2c(=O)n(C)c3ccccc3c2n1C` the “activity change, negative = growth inhibition” value was 6.67% (inactive). With `CCN(CC)CCNc1nc(SC)nc2sc3c(c12)CCN(C)C3` the “activity change, negative = growth inhibition” value was -3.77% (inactive). With `CCOc1ccc2nc(C)cc(Nc3ccc4c(c3)OCCO4)c2c1` the “activity change, negative = growth inhibition” value was -23.8% (inactive). For `CCN(CC)CCn1c2ccc(F)cc2c2nc(C)sc21`, the “activity change, negative = growth inhibition” value was -4.17% (inactive). For `COc1ccccc1C1=NOC(Cn2c(NCCCO)nc3c2c(=O)n(C)c(=O)n3C)C1` (centres undefined), the “activity change, negative = growth inhibition” value was 3.77% (inactive). In the case of `Cn1c(NCCN2CCCC2)nc2cc(-c3ccccc3)sc2c1=O`, the “activity change, negative = growth inhibition” value was -6.96% (inactive). In the case of `O=C(NCCCN1CCOCC1)c1cnn2c(-c3ccccc3)cc(-c3ccccc3)nc12`, the “activity change, negative = growth inhibition” value was -10.7% (inactive). For `COc1ccc(OC)c2c(C)cc(NCCN3CCOCC3)nc12`, the “activity change, negative = growth inhibition” value was -1.22% (inactive). For `Oc1ccc(CCNc2c3ccccc3nc3ccccc23)cc1O`, the “activity change, negative = growth inhibition” value was -15% (inactive). With `CN1CCN(c2nc(-c3cccs3)nc3ccccc23)CC1` the “activity change, negative = growth inhibition” value was 1.82% (inactive). With `CN(C)CCCNc1nc2cc(-c3ccc(F)cc3)sc2c(=O)n1C` the “activity change, negative = growth inhibition” value was 1.98% (inactive). In the case of `CCN(CC)CCNc1cccc2sc3ccccc3c(=O)c12`, the “activity change, negative = growth inhibition” value was -14.9% (inactive). With `Cc1cc(N2CCN(C)CC2)nc2ccc(NC(=S)NCCN3CCc4ccccc4C3)cc12` the “activity change, negative = growth inhibition” value was -6.89% (inactive). In the case of `CC(C)CSc1ncc(-c2cccc(C(F)(F)F)c2)cn1`, the “activity change, negative = growth inhibition” value was 9.42% (inactive). With `CCN1CCN(c2ccc(Nc3ccnc4ccccc34)cc2)CC1` the “activity change, negative = growth inhibition” value was -8.61% (inactive). With `CC(=O)Nc1cc(-c2ccc(N3CCN(C)CC3)cc2)cn2c(-c3ccc(S(C)(=O)=O)cc3)cnc12` the “activity change, negative = growth inhibition” value was -10.1% (inactive). With `Cc1ccc(-c2nc(N3CCN(C)CC3)c3ccccc3n2)cc1` the “activity change, negative = growth inhibition” value was -0.384% (inactive). With `CC(=O)Nc1ccc2cc3ccc(NC(C)=O)cc3nc2c1` the “activity change, negative = growth inhibition” value was -1.22% (inactive).
